# Reference: PubChem BioAssay (Tox21)
# Where “and” joins values, the source holds several entries; their conditions need not be identical. Equal values may be shown once. A number with no mark means an inactive call. Entries that show only a call come without a potency. Calls of active or inactive are those of the source. Unless noted, calls come from the whole dose curve; as a rule, active = well fitted curve in the direction sought with a large enough effect in the repeat runs; inconclusive = weak or mixed curves; inactive = no such curve, though single readings can be large; an effect the other way counts as inactive or inconclusive.
# Key:
# [1] = system: thyroid hormone receptor (rat, GH3 cells); experiment: qHTS assay to identify small molecule agonists of the thyroid receptor (TR) signaling pathway (AID 743066; calls by dose curve)
# [2] = target: Estrogen receptor (Homo sapiens) (UniProt P03372); experiment: qHTS assay to identify small molecule antagonists of the estrogen receptor alpha (ER-alpha) signaling pathway (AID 743069; active = well fitted curve in the direction sought with a large enough effect in the signal ratio in the repeat runs, not every such curve was filed as active; inconclusive = weak or mixed curves, or effect the other way; inactive = no such curve, though single readings can be large or run the other way; the % refers to the signal ratio; note: potency is the fitted concentration of half-maximal effect)
# Estrogen receptor (Homo sapiens), sequence (P03372 whole entry, looked up): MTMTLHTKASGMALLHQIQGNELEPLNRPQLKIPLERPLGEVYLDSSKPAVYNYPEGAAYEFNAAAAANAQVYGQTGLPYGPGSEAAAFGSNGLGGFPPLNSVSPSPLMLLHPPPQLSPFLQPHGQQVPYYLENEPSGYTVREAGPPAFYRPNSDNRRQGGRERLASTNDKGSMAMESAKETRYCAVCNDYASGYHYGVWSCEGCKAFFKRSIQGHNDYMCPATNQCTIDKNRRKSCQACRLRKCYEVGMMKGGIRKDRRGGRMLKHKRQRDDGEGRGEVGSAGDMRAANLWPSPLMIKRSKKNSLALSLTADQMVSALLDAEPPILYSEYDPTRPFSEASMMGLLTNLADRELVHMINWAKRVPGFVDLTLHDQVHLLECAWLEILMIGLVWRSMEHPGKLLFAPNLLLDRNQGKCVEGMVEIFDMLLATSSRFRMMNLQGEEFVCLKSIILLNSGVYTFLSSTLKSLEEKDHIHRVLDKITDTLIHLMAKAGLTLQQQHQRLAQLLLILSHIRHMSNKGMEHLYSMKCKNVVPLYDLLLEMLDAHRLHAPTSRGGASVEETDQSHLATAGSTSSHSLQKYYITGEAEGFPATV
# Procedure, shortened: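 Antagonist mode: compounds in DMSO were co-added with 17beta-estradiol to ER-alpha-bla HEK293 cells (2% charcoal-stripped serum) and left 18 h at 37C. Reporter inhibition was measured as FRET fluorescence after 2 h LiveBLAzer substrate at room temperature.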
# [3] = target: Estrogen receptor (Homo sapiens) (UniProt P03372); experiment: qHTS assay to identify small molecule agonists of the estrogen receptor alpha (ER-alpha) signaling pathway (AID 743075; calls by dose curve;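 note: HEK293 GripTite cells with ER-alpha and UAS-driven beta-lactamase reporter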; note: potency is the fitted concentration of half-maximal effect)
# [4] = target: Estrogen receptor (Homo sapiens) (UniProt P03372); experiment: qHTS assay to identify small molecule agonists of the estrogen receptor alpha (ER-alpha) signaling pathway using the BG1 cell line (AID 743079); details: BG1Luc4E2 cells, ERE-luciferase agonist, 22 h; activation: at 70.3 µM (top of the series); note: nearly all actives have a fitted effect of over 20% in size; note: potency is the fitted concentration of half-maximal effect
# [5] = qHTS assay to identify small molecule antagonists of the estrogen receptor alpha (ER-alpha) signaling pathway using the BG1 cell line (AID 743080; calls by dose curve;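 note: BG1 cells stimulated with 17beta-estradiol alongside compound; nearly all actives have a fitted effect of over 25% in size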; note: potency is the fitted concentration of half-maximal effect); details: BG1Luc4E2 ERE-luciferase antagonist mode, luminescence; activity change, negative = inhibition: at 70.3 µM (top of the series)
# Procedure, shortened: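 Readout is ONE-Glo luminescence, taken 30 min at room temperature after reagent addition, preceded by a CellTiter-Fluor viability read; BG1-Luc-4E2 cells had received compound and 17beta-estradiol for 21.5 h at 37 C.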
# [6] = qHTS assay to identify small molecule antagonists of the estrogen receptor alpha (ER-alpha) signaling pathway using the BG1 cell line - cell viability counter screen (AID 743081);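 note: compound given together with 17beta-estradiol as the ER stimulus; nearly all actives have a fitted effect of over 45% in size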; note: potency is the fitted concentration of half-maximal effect
# Aromatase (Homo sapiens) = Aromatase (Homo sapiens) (UniProt P11511); experiment: qHTS assay to identify aromatase inhibitors (AID 743083); note: nearly all actives have a fitted effect of over 55% in size; note: potency is the fitted concentration of half-maximal effect
# Aromatase (Homo sapiens), sequence (P11511 whole entry, looked up): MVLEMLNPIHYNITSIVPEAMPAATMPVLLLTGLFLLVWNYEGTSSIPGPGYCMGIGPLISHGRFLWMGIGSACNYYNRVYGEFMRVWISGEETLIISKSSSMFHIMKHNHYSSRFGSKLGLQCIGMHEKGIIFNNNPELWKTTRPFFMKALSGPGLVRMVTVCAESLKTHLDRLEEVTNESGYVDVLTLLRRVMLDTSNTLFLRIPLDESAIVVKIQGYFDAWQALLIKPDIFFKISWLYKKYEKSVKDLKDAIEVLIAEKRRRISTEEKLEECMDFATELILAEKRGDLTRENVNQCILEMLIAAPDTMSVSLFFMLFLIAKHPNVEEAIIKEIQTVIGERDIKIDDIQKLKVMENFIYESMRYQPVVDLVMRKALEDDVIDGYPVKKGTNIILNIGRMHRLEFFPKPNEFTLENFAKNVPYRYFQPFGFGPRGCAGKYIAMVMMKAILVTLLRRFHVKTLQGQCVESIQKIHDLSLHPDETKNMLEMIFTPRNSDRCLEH
# [7] = qHTS assay to identify aromatase inhibitors - cell viability counter screen (AID 743084);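 note: cells stimulated with testosterone during compound exposure; nearly all actives have a fitted effect of over 55% in size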; note: potency is the fitted concentration of half-maximal effect
# [8] = target: Aryl hydrocarbon receptor (Homo sapiens) (UniProt P35869); experiment: qHTS assay to identify small molecule that activate the aryl hydrocarbon receptor (AhR) signaling pathway (AID 743085); note: nearly all actives have a fitted effect of over 15% in size; note: potency is the fitted concentration of half-maximal effect;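 for activation: HG2L7.5c1 human HepG2 liver cells with stably integrated DRE-driven firefly reporter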
# Aryl hydrocarbon receptor (Homo sapiens), sequence (P35869 whole entry, looked up): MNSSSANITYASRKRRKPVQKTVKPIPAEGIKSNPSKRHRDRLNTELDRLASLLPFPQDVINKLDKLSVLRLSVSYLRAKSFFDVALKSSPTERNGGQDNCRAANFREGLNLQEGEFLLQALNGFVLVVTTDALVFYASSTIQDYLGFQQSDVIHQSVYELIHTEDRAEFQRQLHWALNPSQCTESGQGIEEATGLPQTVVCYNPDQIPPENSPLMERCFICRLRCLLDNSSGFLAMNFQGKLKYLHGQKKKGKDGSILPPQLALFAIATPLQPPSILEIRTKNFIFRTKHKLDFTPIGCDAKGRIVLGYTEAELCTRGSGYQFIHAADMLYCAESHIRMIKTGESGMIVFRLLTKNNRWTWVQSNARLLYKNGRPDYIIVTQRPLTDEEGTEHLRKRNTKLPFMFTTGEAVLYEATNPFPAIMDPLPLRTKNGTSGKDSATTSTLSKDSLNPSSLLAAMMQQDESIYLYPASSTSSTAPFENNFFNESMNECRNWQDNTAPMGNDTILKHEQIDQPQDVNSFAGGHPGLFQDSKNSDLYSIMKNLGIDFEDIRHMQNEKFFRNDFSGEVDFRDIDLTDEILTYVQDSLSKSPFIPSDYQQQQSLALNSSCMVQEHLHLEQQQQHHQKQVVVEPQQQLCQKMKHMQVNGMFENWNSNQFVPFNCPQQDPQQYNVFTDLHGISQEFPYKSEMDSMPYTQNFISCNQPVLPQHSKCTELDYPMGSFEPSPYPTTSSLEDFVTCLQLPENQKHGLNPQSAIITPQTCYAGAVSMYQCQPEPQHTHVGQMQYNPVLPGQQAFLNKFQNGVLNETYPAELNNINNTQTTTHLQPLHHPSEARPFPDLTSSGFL
# Procedure, shortened: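 A multiplexed format paired cell viability (CellTiter-Fluor fluorescence) with AhR-dependent luciferase output (ONE-Glo luminescence) in the same wells of HepG2 DRE-luc cells after 24 h compound exposure at 37C.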
# [9] = qHTS assay to identify small molecule that activate the aryl hydrocarbon receptor (AhR) signaling pathway - cell viability counter screen (AID 743086); note: nearly all actives have a fitted effect of over 45% in size; note: potency is the fitted concentration of half-maximal effect
# Procedure, shortened: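 Cytotoxicity counter screen: CellTiter-Fluor signal (30 min, 37 C) in 4000 HepG2 cells/well carrying the DRE-luciferase reporter, following 24 h compound exposure at 37 C.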
# [10] = qHTS assay to identify small molecule antagonists of the peroxisome proliferator-activated receptor gamma (PPARg) signaling pathway - cell viability counter screen (AID 743194); note: nearly all actives have a fitted effect of over 55% in size; note: potency is the fitted concentration of half-maximal effect
# Procedure, shortened: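 Viability was measured as CellTiter-Glo luminescence in GeneBLAzer PPARg UAS-bla HEK293H cells. These cells had been exposed 17 h at 37 C to compounds together with rosiglitazone at 50 nM final, with the beta-lactamase readout taken in the same wells.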
# [11] = qHTS assay for small molecule agonists of the antioxidant response element (ARE) signaling pathway - cell viability counter screen (AID 743203; calls by dose curve; note: nearly all actives have a fitted effect of over 55% in size; note: potency is the fitted concentration of half-maximal effect)
# Procedure, shortened: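 Luminescence read-out (CellTiter-Glo, 30 min at room temperature) measured cell viability in the same wells as the ARE beta-lactamase reporter. HepG2 ARE-bla cells were treated with compounds for 16 hrs at 37C/5% CO2.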
# [12] = qHTS assay for small molecule activators of the heat shock response signaling pathway - cell viability counter screen (AID 743209); note: nearly all actives have a fitted effect of over 50% in size; note: potency is the fitted concentration of half-maximal effect
# Procedure, shortened: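 HSE-bla HeLa; 1500 cells/well; overnight 37 C, 5% CO2; compound 5 h 37 C; LiveBLAzer B/G substrate 2.5 h RT; CellTiter-Glo 30 min RT; luminescence.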
# [13] = qHTS assay to identify small molecule antagonists of the estrogen receptor alpha (ER-alpha) signaling pathway - cell viability counter screen (AID 743074; calls by dose curve;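 note: HEK293 cells carrying ER-alpha-UAS-bla reporter stimulated with 17beta-estradiol; nearly all actives have a fitted effect of over 45% in size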; note: potency is the fitted concentration of half-maximal effect)
# [14] = qHTS assay to identify small molecule agonists of the peroxisome proliferator-activated receptor delta (PPARd) signaling pathway - cell viability counter screen (AID 743211); note: nearly all actives have a fitted effect of over 55% in size; note: potency is the fitted concentration of half-maximal effect
# Procedure, shortened: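 Tox21 library compounds, delivered in DMSO, were incubated 17 h with PPARd-bla HEK293H cells; cytotoxicity was taken from CellTiter-Glo luminescence read 30 min after reagent addition.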
# [15] = target: Peroxisome proliferator-activated receptor delta (Homo sapiens) (UniProt Q03181); experiment: qHTS assay to identify small molecule agonists of the peroxisome proliferator-activated receptor delta (PPARd) signaling pathway (AID 743212; calls by dose curve;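 note: HEK293H cells with PPARd UAS beta-lactamase reporter GeneBLAzer system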)
# Peroxisome proliferator-activated receptor delta (Homo sapiens), sequence (Q03181 whole entry, looked up): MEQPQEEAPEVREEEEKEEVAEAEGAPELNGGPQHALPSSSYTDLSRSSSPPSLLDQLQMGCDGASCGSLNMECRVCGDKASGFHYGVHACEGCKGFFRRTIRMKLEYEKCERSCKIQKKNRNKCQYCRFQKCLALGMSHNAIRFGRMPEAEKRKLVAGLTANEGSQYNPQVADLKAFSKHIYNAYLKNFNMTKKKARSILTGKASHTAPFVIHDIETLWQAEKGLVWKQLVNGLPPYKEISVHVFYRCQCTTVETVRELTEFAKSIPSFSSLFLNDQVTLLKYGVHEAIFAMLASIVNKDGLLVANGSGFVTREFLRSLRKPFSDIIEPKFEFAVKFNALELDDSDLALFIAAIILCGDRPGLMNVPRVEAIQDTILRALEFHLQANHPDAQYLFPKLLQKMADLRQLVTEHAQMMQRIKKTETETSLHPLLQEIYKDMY
# Procedure, shortened: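 Beta-lactamase reporter readout: a ratiometric FRET signal from the LiveBLAzer substrate after 2 h at room temperature. Compound exposure at 37 °C in PPARδ-bla HEK293H cells driven by an upstream activator sequence.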
# [16] = target: Peroxisome proliferator-activated receptor gamma (Homo sapiens) (UniProt P37231); experiment: qHTS assay to identify small molecule agonists of the peroxisome proliferator-activated receptor gamma (PPARg) signaling pathway (AID 743094; active = well fitted activation curve with a large enough effect in the signal ratio in the repeat runs, not every such curve was filed as active; inconclusive = weak or mixed curves, or effect the other way; inactive = no such curve, though single readings can be large or run the other way; the % refers to the signal ratio; note: potency is the fitted concentration of half-maximal effect)
# Peroxisome proliferator-activated receptor gamma (Homo sapiens), sequence (P37231 whole entry, looked up): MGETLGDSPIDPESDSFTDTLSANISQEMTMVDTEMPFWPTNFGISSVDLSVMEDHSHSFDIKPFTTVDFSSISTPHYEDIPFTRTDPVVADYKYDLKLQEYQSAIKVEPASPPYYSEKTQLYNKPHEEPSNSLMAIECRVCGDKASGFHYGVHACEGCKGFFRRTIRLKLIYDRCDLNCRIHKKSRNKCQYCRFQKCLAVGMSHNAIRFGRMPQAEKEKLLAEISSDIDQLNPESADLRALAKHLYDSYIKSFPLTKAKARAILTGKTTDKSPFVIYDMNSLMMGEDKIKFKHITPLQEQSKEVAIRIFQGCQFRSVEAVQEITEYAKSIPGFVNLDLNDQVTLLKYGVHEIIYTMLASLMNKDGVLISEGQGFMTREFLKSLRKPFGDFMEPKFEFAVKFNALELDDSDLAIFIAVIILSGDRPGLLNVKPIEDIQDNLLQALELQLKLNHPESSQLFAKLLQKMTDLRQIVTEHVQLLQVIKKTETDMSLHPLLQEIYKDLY
# Procedure, shortened: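 HEK293H PPARg-bla cells, 5 h settle at 37C/5% CO2; compound (DMSO) 17 h, 37C; B/G FRET substrate 1 h RT; fluorescence intensity read-out. qHTS format.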
# [17] = target: Peroxisome proliferator-activated receptor gamma (Homo sapiens) (UniProt P37231); experiment: qHTS assay to identify small molecule antagonists of the peroxisome proliferator-activated receptor gamma (PPARg) signaling pathway (AID 743191; calls by dose curve; note: nearly all actives have a fitted effect of over 30% in size)
# Procedure, shortened: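 Beta-lactamase reporter under UAS control in HEK293H PPARg-bla cells; compound treatment 17 h at 37C. Read-out: fluorescence intensity after 1 h room-temperature incubation with LiveBLAzer B/G FRET substrate.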
# [18] = qHTS assay for small molecule agonists of the antioxidant response element (ARE) signaling pathway (AID 743202; active = well fitted activation curve with a large enough effect in the signal ratio in the repeat runs, not every such curve was filed as active; inconclusive = weak or mixed curves, or effect the other way; inactive = no such curve, though single readings can be large or run the other way; the % refers to the signal ratio; note: potency is the fitted concentration of half-maximal effect)
# Procedure, shortened: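 After 16 hours of compound treatment at 37 C, HepG2 cells with a stably integrated ARE-driven beta-lactamase reporter were loaded 2 hours at room temperature with LiveBLAzer B/G FRET substrate and fluorescence intensity measured.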
# [19] = qHTS assay for small molecule activators of the heat shock response signaling pathway (AID 743210; active = well fitted activation curve with a large enough effect in the signal ratio in the repeat runs, with a control signal flat, not every such curve was filed as active; inconclusive = weak or mixed curves; the % refers to the signal ratio)
# Procedure, shortened: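 Compound exposure lasted 5 h at 37 C in HeLa cells carrying a heat-shock-element-driven beta-lactamase reporter. Read-out: fluorescence intensity after 2.5 h room-temperature loading with LiveBLAzer B/G FRET substrate.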
SMILES,Potency [1],Potency [2],Potency [3],Potency [4],Potency [5],Potency [6],Potency (Aromatase (Homo sapiens)),Potency [7],Potency [8],Potency [9],Potency [10],Potency [11],Potency [12],Potency [13],Potency [14],outcome [15],Potency [16],Potency [17],Potency [18],Potency [19]
CC(C)(C)C1=CC(=O)C=C(C(C)(C)C)C1=O,inactive,inactive,inactive,inactive,inactive,inactive,34.4 µM (active),34.4 µM (active),inactive,inactive,24.6 µM (active),54.5 µM (active),43.7 µM (active),–,–,–,–,–,–,–
C=CC(=O)OCC(O)COc1ccccc1 (stereo not drawn),inactive,–,inactive,inactive,–,inactive,68.6 µM (active),61.1 µM (active),inactive,inactive,–,–,4.9 µM (active),inactive,49 µM (active),inactive,–,–,–,–
CC(O)C#CC(C)O (stereo not drawn),inactive,–,inactive,inactive,–,inactive,–,30.3 µM (active),inactive,inactive,–,–,21.7 µM (active),inactive,–,inactive,54.4 µM (active),–,–,–
CCN=c1cc2oc3cc(NCC)c(C)cc3c(-c3ccccc3C(=O)OCC)c-2cc1C,inactive,48.8 nM [inconclusive] (active) and 155 nM [inconclusive] (active),inactive,–,172 nM (active) and 217 nM (active),3.84 µM (active) and 5.45 µM (active),193 nM (active) and 137 nM (active),1.21 µM (active) and 1.93 µM (active),inactive,6.83 µM (active) and 7.7 µM (active),10.9 µM (active) and 6.92 µM (active),60.9 µM (active) and 30.6 µM (active),30.8 µM (active) and 19.5 µM (active),24.5 µM (active) and 21.9 µM (active),48.8 µM (active) and 27.5 µM (active),inactive,–,–,–,–
CCCCCCCCCCCCOC(=O)c1cc(O)c(O)c(O)c1,inactive,19.4 µM [inconclusive] (active),–,–,–,–,30.5 µM (active) and 27.3 µM (active),30.5 µM (active) and 61.1 µM (active),inactive,inactive,43.6 µM (active),68.3 µM (active) and 61.1 µM (active),–,49 µM (active),34.5 µM (active) and 43.6 µM (active),–,–,–,–,–
C/C=C/C(=O)Oc1c(CCCCCC(C)C)cc([N+](=O)[O-])cc1[N+](=O)[O-],inactive,4.9 µM [inconclusive] (active),–,–,–,–,15.4 µM (active),21.7 µM (active),–,–,6.16 µM (active),8.63 µM (active),–,–,–,–,–,–,–,–
O=C(Nc1ccc(Cl)c(Cl)c1)c1cc(Cl)cc(Cl)c1O,inactive,–,0.436 µM [inconclusive] (active),–,4.86 µM (active),inactive,6.11 µM (active),–,0.109 µM (active),inactive,0.49 µM (active),24.3 µM (active),–,2.45 µM (active),5.49 µM (active),–,–,–,–,–
CCc1ccc(O)c(C(C)(C)C)c1,inactive,inactive,–,27.3 µM (active),inactive,inactive,68.6 µM (active),–,inactive,inactive,–,–,inactive,inactive,–,inactive,inactive,–,–,–
CNC(=S)NN,inactive,–,inactive,–,–,inactive,61.1 µM (active),–,inactive,19.3 µM (active),inactive,–,24.5 µM (active),inactive,12.3 µM (active),–,inactive,inactive,–,–
CC(C)c1ccc(O)c(C(C)C)c1,inactive,inactive,inactive,inactive,54.5 µM (active),inactive,–,–,inactive,inactive,inactive,–,inactive,–,–,inactive,inactive,–,–,–
c1cc(OCC2CO2)cc(OCC2CO2)c1 (stereo not drawn),inactive,–,inactive,–,–,inactive,–,48.2 µM (active),–,–,inactive,inactive,inactive,–,–,inactive,–,–,30.4 µM (active),–
O=C(O)CCn1c2c(c3ccccc31)C[C@H](NS(=O)(=O)c1ccc(F)cc1)CC2,inactive,–,–,–,–,–,inactive,inactive,inactive,inactive,inactive,–,inactive,inactive,inactive,–,–,–,–,–
CCCCCCOc1ccc(O)cc1,inactive,–,inactive,8.63 µM (active),–,inactive,–,–,–,inactive,–,inactive,inactive,–,inactive,inactive,–,–,27.3 µM (active),inactive
